Results from PubChem BioAssay (EPA / NIEHS).
“And” between values parts separate entries of the source, which are not always exact repeats. Equal entries are not always repeated. Inconclusive results are not listed. More than one record can exist for a structure, and the calls need not agree. The source made the active and inactive calls. Rule for the calls: active = hit-call score of the fitted dose curve at least 0.9, where 1 is the maximum; inconclusive = response in the unintended direction; inactive = score below 0.9.

Test: Tanguay_ZF_120hpf_TRUN_legacy: (Legacy) Oregon State University Tanguay Lab 120 Hour Post-fertilization zebrafish Assay for Truncated Body (AID 2283655)
Protocol: Tanguay_ZF_120hpf_legacy is a whole embryo, multiplexed endpoint assay using zebrafish larvae exposed for 120 hours post fertilization on a 96-well plate.Tanguay_ZF_120hpf_TRUN_legacy is one of one assay component(s) measured or calculated from the Tanguay_ZF_120hpf_legacy assay. It is designed to make measurements of zebrafish development as detected with brightfield microscopy of developing zebrafish embryos.Data from the assay component Tanguay_ZF_120hpf_TRUN_legacy was analyzed into 1 assay endpoints. This assay endpoint, Tanguay_ZF_120hpf_TRUN_legacy, was analyzed in the positive analysis fitting direction relative to DMSO as the negative control and baseline of activity. Using a type of morphology reporter, gain-of-signal activity can be used to understand changes in developmentals as they relate to the whole embryo. To generalize the intended target to other relatable targets, this assay endpoint is annotated to the zebrafish development intended target family, where the subfamily is embryonic morphogenesis.
Zebrafish husbandry: Tropical 5D wild-type adult zebrafish were housed in at an approximate density of 1000 per 100 gallon tank at the Sinnhuber Aquatic Research Laboratory, Oregon State University, Corvallis, OR. Each tank was kept at standard laboratory conditions of 28C on a 14-h light/10-h dark photoperiod in fish water consisting of reverse osmosis water supplemented with a commercially available salt (Instant Ocean). Spawning funnels were placed into the tanks the night prior, and embryos were collected and staged. To increase bioavailability, the chorion was enzymatically removed using pronase (63.6mg/ml, >/= 3.5U/mg, Sigma-Aldrich: P5147) at 4 hours post fertilization (hpf) using a custom automated dechorionator.Chemical exposures: Six hpf dechorionated embryos were placed 1 embryo per well in a 96-well plate prefilled with 90 ul of EM using automated embryo placement systems (AEPS). Ten microliters of each row of dilution plate 2 was added to 2 exposure plates. The final DMSO concentration used was 0.64% (vol/vol). Thirty-two embryos were also exposed to 5uM trimethyltin chloride (positive control). Plates were sealed to prevent evaporation and foil covered to reduce light exposure and kept in a 28C incubator. Embryos were statically exposed until 120 hpf. At 24 hpf, embryos were assessed for photomotor response using a custom photomotor response analysis tool (PRAT) and for developmental toxicity endpoints (MO24: mortality at 24 hpf, DP: developmental progression, SM: spontaneous movement, and NC: notochord distortion). At 120 hpf, locomotor activity was measured using Viewpoint Zebralab and assessed for 18 endpoints. Zebrafish acquisition and analysis program (ZAAP), a custom program designed to inventory, acquire, and manage zebrafish data, was used to collect developmental endpoints as either present or absent (i.e., binary responses were recorded). If mortality occurred for an embryo (at either 24 or 120 hpf), the non-mortality endpoints were not measured.

| SMILES | outcome | AC50 |
| --- | --- | --- |
| CCOC(=O)C(C)Oc1ccc(Oc2nc3ccc(Cl)cc3o2)cc1 (stereo not given) | inactive |  |
| CSC(=O)c1cccc2nnsc12 | inactive |  |
| C[C@]12C[C@H](O)[C@H]3[C@@H](CCC4=CC(=O)CC[C@@]43C)[C@@H]1CC[C@@H]2C(=O)CO | inactive |  |
| CC(C)(c1ccc(O)cc1)c1ccc(O)cc1 | inactive | 25.9 µM (active) and 43.8 µM (active) |
| S=C(S)NCCNC(=S)S.[Mn+2].[S-]C([S-])=NCCN=C([S-])[S-].[Zn+2] | inactive |  |
| O=C(O)C1(C(=O)Nc2ccc(Cl)cc2Cl)CC1 | inactive |  |
| S=C([S-])NCCNC(=S)[S-].[Mn+2] | inactive |  |
| O=C(c1ccc(O)cc1O)c1ccc(O)cc1O | inactive |  |
| CCNc1nc(N)nc(Cl)n1 | inactive |  |
| CCCCOCCOCCOCc1cc2c(cc1CCC)OCO2 |  | 48 µM (active) |
| c1ccc2[nH]c(-c3cscn3)nc2c1 | inactive |  |
| CCN(CC)C(=O)c1cccc(C)c1 | inactive |  |
| CC(C)(C)[C@@H](O)[C@@H](Cc1ccc(Cl)cc1)n1cncn1 | inactive |  |
| C[C@]12CC[C@@H]3c4ccc(O)cc4C[C@@H](CCCCCCCCCS(=O)CCCC(F)(F)C(F)(F)F)[C@H]3[C@@H]1CC[C@@H]2O (stereo not given in full) | inactive |  |
| Cc1nn(C)c(Oc2ccccc2)c1C=NOCc1ccc(C(=O)OC(C)(C)C)cc1 | inactive |  |
| N[C@@H](Cc1cc(I)c(Oc2ccc(O)c(I)c2)c(I)c1)C(=O)O | inactive |  |
| CC(=O)S[C@@H]1CC2=CC(=O)CC[C@]2(C)[C@H]2CC[C@@]3(C)[C@@H](CC[C@@]34CCC(=O)O4)[C@H]12 | inactive |  |
| COCCO | inactive |  |
| CCCCCOC(=O)COc1cc(N2C(=O)C3=C(CCCC3)C2=O)c(F)cc1Cl | inactive |  |
| CC(=O)[C@H]1CC[C@H]2[C@@H]3CCC4=CC(=O)CC[C@]4(C)[C@H]3CC[C@]12C | inactive |  |

| SMILES | outcome | AC50 |
| --- | --- | --- |
| CCCCOC(=O)[C@@H](C)Oc1ccc(Oc2ccc(C(F)(F)F)cn2)cc1 | inactive |  |
| N#CSCSc1nc2ccccc2s1 | inactive |  |
| CCOC(=O)COc1cc(-n2ncc(C(F)(F)F)c(C)c2=O)c(F)cc1Cl | inactive |  |
| C=CCOC(Cn1ccnc1)c1ccc(Cl)cc1Cl (stereo not given) | inactive |  |
| CC1(C)C(C=C(Cl)Cl)C1C(=O)OCc1cccc(Oc2ccccc2)c1 (stereo not given) | inactive |  |
| O=C(Nc1ccc([N+](=O)[O-])cc1Cl)c1cc(Cl)ccc1O | inactive |  |
| CCOC(=O)c1ccc(O)cc1 | inactive |  |
| CCOC(=O)C(C)Oc1ccc(Oc2cnc3cc(Cl)ccc3n2)cc1 (stereo not given) | inactive |  |
| Oc1ccc(C(c2ccc(O)cc2)C(Cl)(Cl)Cl)cc1 |  | 69.5 µM (active) |
| CCSC(=O)N(CC(C)C)CC(C)C | inactive |  |
| CC(C)CCCCCCc1ccc(O)cc1 | inactive |  |
| CCC(C)OC(=O)N1CCCCC1CCO (stereo not given) | inactive |  |
| CCN(Cc1c(F)cccc1Cl)c1c([N+](=O)[O-])cc(C(F)(F)F)cc1[N+](=O)[O-] | inactive |  |
| O=C(c1ccccc1)C1CCCCC1 | inactive |  |
| COc1c(Cl)ccc(Cl)c1C(=O)O | inactive |  |
| CCCCC(CC)COC(=O)c1ccccc1C(=O)O (stereo not given) | inactive |  |
| COC(=O)c1ccccc1C(=O)O | inactive |  |
| COC(=O)CSc1cc(N=c2sc(=O)n3n2CCCC3)c(F)cc1Cl | inactive |  |
| CCCN(CCC)C(=O)SCC | inactive |  |
